Data from the supplement of paper PMC10849652.
Targets with a hit are over-represented here; the source holds about 8,800 in all. About 0.5% of all pairs of compound and target were hits.

Experiments:
Experiment in all cases: log2 fold change, soluble protein after heating vs DMSO (PISA); higher = thermal stabilisation; K562 lysate, 10 uM; active = over 0.2 and 3.5 SD of the protein, either way, in both replicates (recomputed)
alvocidib = compound: CN1CC[C@H](c2c(O)cc(O)c3c(=O)cc(-c4ccccc4Cl)oc23)[C@H](O)C1 [alvocidib]
Summary of the method: (§1)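 To prepare the extract, K562 pellets were dounce-homogenised in PBS pH 7.4 with 1 mM MgCl2, giving crude material at 1 mg/mL protein. This was treated with 10 μM compound for 30 min, then heated in aliquots for 3 min over 48°C-58°C before pooling and addition of NP-40 to 0.5% at 4°C. Centrifugation at 21,000xg for 90 min left soluble protein in the supernatant, which TMTpro 16plex LC-MS/MS quantified with equalised channel sums. Results are log-two fold changes in thermal stability compared with solvent controls, from duplicates.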

Tubastatin A = compound: CN1CCc2c(c3ccccc3n2Cc2ccc(C(=O)NO)cc2)C1 [Tubastatin A]
Summary of the method: as §1

[1] = compound: CNC(=O)C1=CC=CC=C1NC2=NC(=NC=C2Cl)NC3=C(C=C(C=C3)N4CCOCC4)OC
Summary of the method: as §1

defactinib = compound: CNC(=O)c1ccc(Nc2ncc(C(F)(F)F)c(NCc3nccnc3N(C)S(C)(=O)=O)n2)cc1 [defactinib]
Summary of the method: as §1

[2] = compound: CNc1nc(-c2ccc3c(N)n[nH]c3c2)cc(N2C[C@@H](C(=O)NC3CCCCC3)CC[C@H]2C)n1
Summary of the method: as §1

encorafenib = compound: COC(=O)N[C@@H](C)CNc1nccc(-c2cn(C(C)C)nc2-c2cc(Cl)cc(NS(C)(=O)=O)c2F)n1 [encorafenib]
Summary of the method: as §1

[3] = compound: COC(=O)[C@H](CCSC)NC(=O)C1=C(C=C(C=C1)NC[C@H](CS)N)C2=CC=CC=C2
Summary of the method: as §1

alisertib = compound: COc1cc(Nc2ncc3c(n2)-c2ccc(Cl)cc2C(c2c(F)cccc2OC)=NC3)ccc1C(=O)O [alisertib]
Summary of the method: as §1

[4] = compound: COc1cc2nc(-c3cc(F)ccc3O)nc(N[C@@H]3CNC[C@H]3C(C)(C)O)c2cc1OC
Summary of the method: as §1

gefitinib = compound: COc1cc2ncnc(Nc3ccc(F)c(Cl)c3)c2cc1OCCCN1CCOCC1 [gefitinib]
Summary of the method: as §1

lapatinib = compound: CS(=O)(=O)CCNCc1ccc(-c2ccc3ncnc(Nc4ccc(OCc5cccc(F)c5)c(Cl)c4)c3c2)o1 [lapatinib]
Summary of the method: as §1

pictilisib = compound: CS(=O)(=O)N1CCN(Cc2cc3nc(-c4cccc5[nH]ncc45)nc(N4CCOCC4)c3s2)CC1 [pictilisib]
Summary of the method: as §1

crizotinib = compound: C[C@@H](Oc1cc(-c2cnn(C3CCNCC3)c2)cnc1N)c1c(Cl)ccc(F)c1Cl [crizotinib]
Summary of the method: as §1

[5] = compound: C[C@H](C1=CC=C(C=C1)C(=O)NC2=C3C=CNC3=NC=C2)N
Summary of the method: as §1

duvelisib = compound: C[C@H](Nc1ncnc2nc[nH]c12)c1cc2cccc(Cl)c2c(=O)n1-c1ccccc1 [duvelisib]
Summary of the method: as §1

gandotinib = compound: Cc1cc(Nc2cc(CN3CCOCC3)c3nc(C)c(Cc4ccc(Cl)cc4F)n3n2)n[nH]1 [gandotinib]
Summary of the method: as §1

tozasertib = compound: Cc1cc(Nc2cc(N3CCN(C)CC3)nc(Sc3ccc(NC(=O)C4CC4)cc3)n2)n[nH]1 [tozasertib]
Summary of the method: as §1

doramapimod = compound: Cc1ccc(-n2nc(C(C)(C)C)cc2NC(=O)Nc2ccc(OCCN3CCOCC3)c3ccccc23)cc1 [doramapimod]
Summary of the method: as §1

bafetinib = compound: Cc1ccc(NC(=O)c2ccc(CN3CC[C@H](N(C)C)C3)c(C(F)(F)F)c2)cc1Nc1nccc(-c2cncnc2)n1 [bafetinib]
Summary of the method: as §1

[6] = compound: Cc1cccc(CC(=O)N2CCc3c2ccc(-c2cn(C)c4ncnc(N)c24)c3F)n1
Summary of the method: as §1

Measured: log2 fold change

DES (UniProt P17661)
inactive: alvocidib -0.144 | Tubastatin A 0.091 | [1] -0.023 | defactinib -0.056 | [2] 0.26 | encorafenib 0 | [3] -0.029 | alisertib -0.017 | [4] 0.117 | gefitinib 0.04 | lapatinib -0.079 | pictilisib -0.03 | crizotinib -0.082 | [5] -0.301 | duvelisib 0.098 | gandotinib 0.13 | tozasertib -0.014 | doramapimod 0.047 | bafetinib -0.051 | [6] 0.121

COG5 isoform 2 (UniProt Q9UP83)
inactive: alvocidib 0.02 | Tubastatin A -0.051 | [1] 0.04 | defactinib -0.005 | [2] -0.015 | encorafenib -0.025 | [3] -0.037 | alisertib -0.012 | [4] -0.053 | gefitinib 0.027 | lapatinib -0.059 | pictilisib -0.03 | crizotinib -0.025 | [5] 0.027 | duvelisib 0.007 | gandotinib -0.071 | tozasertib 0.013 | doramapimod -0.024 | bafetinib -0.034 | [6] 0.062

DARS (UniProt P14868)
Sequence of UniProt P14868 (P14868 whole entry, looked up): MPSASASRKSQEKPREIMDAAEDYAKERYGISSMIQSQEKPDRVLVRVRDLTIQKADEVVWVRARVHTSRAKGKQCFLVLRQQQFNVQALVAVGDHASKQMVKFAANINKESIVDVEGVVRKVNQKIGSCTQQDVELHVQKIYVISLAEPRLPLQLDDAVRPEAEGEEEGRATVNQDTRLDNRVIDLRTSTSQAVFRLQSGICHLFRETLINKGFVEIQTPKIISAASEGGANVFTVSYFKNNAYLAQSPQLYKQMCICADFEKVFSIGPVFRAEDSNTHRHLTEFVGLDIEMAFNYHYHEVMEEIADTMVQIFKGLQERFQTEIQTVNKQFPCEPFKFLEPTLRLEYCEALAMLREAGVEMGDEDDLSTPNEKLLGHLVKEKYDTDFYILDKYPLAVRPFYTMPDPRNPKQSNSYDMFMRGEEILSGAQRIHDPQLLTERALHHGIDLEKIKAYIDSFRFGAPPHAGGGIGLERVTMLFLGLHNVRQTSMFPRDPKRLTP
inactive: alvocidib 0.012 | Tubastatin A -0.119 | [1] -0.012 | defactinib 0.012 | [2] -0.061 | encorafenib 0.028 | [3] 0.049 | alisertib 0.038 | [4] 0.003 | gefitinib -0.014 | lapatinib 0.002 | pictilisib 0 | crizotinib -0.033 | [5] -0.036 | duvelisib 0 | gandotinib -0.081 | tozasertib 0.011 | doramapimod 0.015 | bafetinib -0.011 | [6] 0.008

DNM2 (UniProt P50570)
inactive: alvocidib 0.037 | Tubastatin A -0.051 | [1] 0.024 | defactinib 0.007 | [2] 0.029 | encorafenib -0.004 | [3] 0.061 | alisertib 0.014 | [4] -0.02 | gefitinib 0.006 | lapatinib -0.003 | pictilisib 0.022 | crizotinib -0.013 | [5] 0.021 | duvelisib -0.007 | gandotinib -0.076 | tozasertib 0.001 | doramapimod 0.033 | bafetinib -0.011 | [6] 0.035

COQ9 (UniProt O75208)
Sequence of UniProt O75208 (O75208 whole entry, looked up): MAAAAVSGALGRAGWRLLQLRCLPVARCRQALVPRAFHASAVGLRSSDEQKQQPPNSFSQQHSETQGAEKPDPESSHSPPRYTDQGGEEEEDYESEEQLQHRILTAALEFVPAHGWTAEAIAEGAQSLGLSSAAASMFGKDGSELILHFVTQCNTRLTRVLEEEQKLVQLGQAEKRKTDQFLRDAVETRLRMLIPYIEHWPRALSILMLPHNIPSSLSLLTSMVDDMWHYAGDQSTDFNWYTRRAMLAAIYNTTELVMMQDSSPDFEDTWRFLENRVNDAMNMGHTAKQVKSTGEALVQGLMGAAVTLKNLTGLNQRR
inactive: alvocidib 0.002 | Tubastatin A -0.041 | [1] -0.035 | defactinib 0.023 | [2] 0.136 | encorafenib -0.021 | [3] 0.024 | alisertib 0.026 | [4] 0.025 | gefitinib -0.012 | lapatinib -0.033 | pictilisib -0.021 | crizotinib 0.014 | [5] 0.055 | duvelisib -0.052 | gandotinib -0.12 | tozasertib 0.02 | doramapimod -0.055 | bafetinib 0.032 | [6] 0.019

COTL1 (UniProt Q14019)
Sequence of UniProt Q14019 (Q14019 whole entry, looked up): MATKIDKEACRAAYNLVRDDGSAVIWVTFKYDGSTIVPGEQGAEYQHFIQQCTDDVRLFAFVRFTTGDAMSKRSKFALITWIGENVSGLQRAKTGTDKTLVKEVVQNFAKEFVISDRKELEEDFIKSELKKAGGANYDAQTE
inactive: alvocidib 0.021 | Tubastatin A 0.004 | [1] -0.021 | defactinib -0.04 | [2] -0.008 | encorafenib -0.033 | [3] -0.029 | alisertib -0.009 | [4] -0.001 | gefitinib -0.002 | lapatinib 0.007 | pictilisib 0.016 | crizotinib 0.045 | [5] 0.245 | duvelisib -0.009 | gandotinib -0.062 | tozasertib 0.024 | doramapimod -0.044 | bafetinib 0.102 | [6] -0.122

CSTF2 (UniProt P33240)
Sequence of UniProt P33240 (P33240 whole entry, looked up): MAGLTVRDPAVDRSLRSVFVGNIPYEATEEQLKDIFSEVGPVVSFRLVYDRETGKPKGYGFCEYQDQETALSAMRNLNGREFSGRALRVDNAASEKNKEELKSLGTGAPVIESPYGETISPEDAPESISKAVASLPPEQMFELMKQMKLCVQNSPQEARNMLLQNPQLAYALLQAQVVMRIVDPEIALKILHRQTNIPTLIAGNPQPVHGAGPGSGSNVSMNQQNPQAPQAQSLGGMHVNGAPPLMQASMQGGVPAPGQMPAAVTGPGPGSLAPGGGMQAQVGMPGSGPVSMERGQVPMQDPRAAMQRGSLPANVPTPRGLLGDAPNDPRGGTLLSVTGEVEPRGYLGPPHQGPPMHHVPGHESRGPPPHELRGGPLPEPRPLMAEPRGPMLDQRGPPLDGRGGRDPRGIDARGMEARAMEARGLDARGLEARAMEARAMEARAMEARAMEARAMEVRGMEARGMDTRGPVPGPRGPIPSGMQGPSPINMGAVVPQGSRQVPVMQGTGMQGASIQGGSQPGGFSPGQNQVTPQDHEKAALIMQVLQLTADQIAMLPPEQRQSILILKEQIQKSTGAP
inactive: alvocidib -0.023 | Tubastatin A 0.011 | [1] 0.014 | defactinib -0.016 | [2] 0.024 | encorafenib -0.009 | [3] -0.099 | alisertib 0.03 | [4] 0.011 | gefitinib 0.008 | lapatinib -0.006 | pictilisib -0.049 | crizotinib 0.003 | [5] -0.025 | duvelisib 0.044 | gandotinib 0.051 | tozasertib 0.033 | doramapimod 0.036 | bafetinib 0.03 | [6] -0.001

COG7 (UniProt P83436)
inactive: alvocidib 0.019 | Tubastatin A -0.114 | [1] -0.02 | defactinib 0.056 | [2] -0.047 | encorafenib 0.028 | [3] 0.035 | alisertib 0.014 | [4] 0.012 | gefitinib 0.004 | lapatinib -0.014 | pictilisib -0.008 | crizotinib -0.025 | [5] -0.068 | duvelisib -0.01 | gandotinib -0.059 | tozasertib -0.028 | doramapimod 0.028 | bafetinib -0.044 | [6] 0.058

CMSS1 (UniProt Q9BQ75)
Sequence of UniProt Q9BQ75 (Q9BQ75 whole entry, looked up): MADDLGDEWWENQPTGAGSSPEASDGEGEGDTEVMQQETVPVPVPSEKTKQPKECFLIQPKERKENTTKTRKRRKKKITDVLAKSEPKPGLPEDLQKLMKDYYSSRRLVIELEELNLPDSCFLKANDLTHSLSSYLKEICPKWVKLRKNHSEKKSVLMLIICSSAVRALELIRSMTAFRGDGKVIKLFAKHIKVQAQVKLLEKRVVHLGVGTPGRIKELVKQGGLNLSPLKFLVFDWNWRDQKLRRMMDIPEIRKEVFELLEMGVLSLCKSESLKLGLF
inactive: alvocidib 0.013 | Tubastatin A -0.036 | [1] -0.02 | defactinib -0.009 | [2] -0.032 | encorafenib 0.015 | [3] 0.024 | alisertib 0.02 | [4] 0.004 | gefitinib 0.025 | lapatinib 0.012 | pictilisib 0.016 | crizotinib -0.021 | [5] 0.176 | duvelisib -0.001 | gandotinib -0.086 | tozasertib 0.009 | doramapimod 0.015 | bafetinib -0.026 | [6] -0.015

CHEK2 (UniProt O96017)
Sequence of UniProt O96017 (O96017 whole entry, looked up): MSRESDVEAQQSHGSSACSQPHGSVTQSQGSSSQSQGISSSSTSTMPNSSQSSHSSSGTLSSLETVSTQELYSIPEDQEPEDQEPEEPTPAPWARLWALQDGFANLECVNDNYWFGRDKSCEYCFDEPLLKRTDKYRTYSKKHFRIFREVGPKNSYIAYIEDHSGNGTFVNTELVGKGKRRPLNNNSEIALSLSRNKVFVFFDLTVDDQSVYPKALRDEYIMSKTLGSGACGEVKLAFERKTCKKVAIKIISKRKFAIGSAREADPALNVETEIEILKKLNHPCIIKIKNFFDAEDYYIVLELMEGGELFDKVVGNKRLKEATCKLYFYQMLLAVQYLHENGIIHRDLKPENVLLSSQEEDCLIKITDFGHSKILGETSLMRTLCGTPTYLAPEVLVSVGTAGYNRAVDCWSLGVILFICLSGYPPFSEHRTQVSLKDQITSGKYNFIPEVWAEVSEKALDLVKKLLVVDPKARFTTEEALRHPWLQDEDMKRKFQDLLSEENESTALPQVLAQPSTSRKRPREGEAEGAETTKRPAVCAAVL
inactive: alvocidib 0.093 | Tubastatin A -0.007 | defactinib 0.022 | [2] -0.085 | encorafenib -0.022 | [3] 0.092 | alisertib 0 | [4] -0.052 | gefitinib 0.09 | lapatinib 0.08 | pictilisib -0.012 | crizotinib 0.069 | [5] -0.011 | duvelisib 0.002 | gandotinib -0.019 | tozasertib 0.039 | doramapimod 0.018 | bafetinib -0.046 | [6] -0.008
active: [1] 0.207

CSNK1G3 (UniProt Q9Y6M4)
Sequence of UniProt Q9Y6M4 (Q9Y6M4 whole entry, looked up): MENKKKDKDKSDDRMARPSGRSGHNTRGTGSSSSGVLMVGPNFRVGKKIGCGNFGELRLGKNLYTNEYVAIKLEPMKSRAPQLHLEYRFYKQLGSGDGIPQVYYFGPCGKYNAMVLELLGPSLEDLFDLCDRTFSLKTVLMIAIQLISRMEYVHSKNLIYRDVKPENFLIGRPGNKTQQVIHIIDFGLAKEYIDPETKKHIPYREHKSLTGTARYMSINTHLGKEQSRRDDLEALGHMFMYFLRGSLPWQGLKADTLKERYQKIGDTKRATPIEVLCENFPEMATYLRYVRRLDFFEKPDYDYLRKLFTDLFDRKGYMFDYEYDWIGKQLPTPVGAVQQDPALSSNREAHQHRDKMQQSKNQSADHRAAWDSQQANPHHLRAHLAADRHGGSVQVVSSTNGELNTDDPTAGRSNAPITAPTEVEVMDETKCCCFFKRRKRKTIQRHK
active: [4] 0.459
inactive: alvocidib 0.032 | Tubastatin A 0.064 | [1] 0.014 | defactinib 0.069 | [2] 0.03 | encorafenib 0.018 | [3] -0.033 | alisertib -0.005 | gefitinib -0.005 | lapatinib -0.155 | pictilisib 0.118 | crizotinib 0.026 | [5] 0.214 | duvelisib -0.042 | gandotinib -0.032 | tozasertib -0.048 | doramapimod -0.003 | bafetinib -0.09 | [6] -0.021

CNDP2 (UniProt Q96KP4)
Sequence of UniProt Q96KP4 (Q96KP4 whole entry, looked up): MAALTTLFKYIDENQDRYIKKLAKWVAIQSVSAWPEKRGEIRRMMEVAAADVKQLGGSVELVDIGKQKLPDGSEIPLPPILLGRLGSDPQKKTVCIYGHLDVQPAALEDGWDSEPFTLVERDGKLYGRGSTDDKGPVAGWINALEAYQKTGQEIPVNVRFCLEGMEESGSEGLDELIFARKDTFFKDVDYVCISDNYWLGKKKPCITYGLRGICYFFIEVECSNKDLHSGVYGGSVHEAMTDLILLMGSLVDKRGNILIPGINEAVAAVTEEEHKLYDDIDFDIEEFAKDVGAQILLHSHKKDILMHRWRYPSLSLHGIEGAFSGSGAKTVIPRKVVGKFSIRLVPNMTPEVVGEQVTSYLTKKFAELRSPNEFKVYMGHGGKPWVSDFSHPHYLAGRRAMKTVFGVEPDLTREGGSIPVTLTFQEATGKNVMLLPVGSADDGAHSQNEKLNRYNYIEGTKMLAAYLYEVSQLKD
inactive: alvocidib -0.11 | Tubastatin A 0.039 | [1] 0.003 | defactinib 0.005 | [2] 0.1 | encorafenib -0.02 | [3] 0.002 | alisertib -0.031 | [4] 0.047 | gefitinib 0.013 | lapatinib -0.021 | pictilisib -0.017 | crizotinib -0.008 | duvelisib 0.037 | tozasertib -0.062 | doramapimod 0.001 | bafetinib -0.002 | [6] 0.212
active: [5] -0.255 | gandotinib 0.244

DPM1 (UniProt O60762)
Sequence of UniProt O60762 (O60762 whole entry, looked up): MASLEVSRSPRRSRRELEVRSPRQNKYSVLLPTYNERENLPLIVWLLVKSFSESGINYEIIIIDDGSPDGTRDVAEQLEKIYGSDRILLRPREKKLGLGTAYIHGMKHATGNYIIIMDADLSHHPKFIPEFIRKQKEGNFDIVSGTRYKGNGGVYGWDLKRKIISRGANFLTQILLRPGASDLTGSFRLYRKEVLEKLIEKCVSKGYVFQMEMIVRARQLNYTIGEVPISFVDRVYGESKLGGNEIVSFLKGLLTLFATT
inactive: alvocidib 0.084 | Tubastatin A 0.055 | [1] -0.005 | defactinib 0.037 | [2] 0.041 | encorafenib 0.01 | [3] 0.083 | alisertib 0.047 | [4] 0.013 | gefitinib -0.041 | lapatinib -0.003 | pictilisib 0.009 | crizotinib 0.009 | [5] 0.028 | duvelisib -0.018 | gandotinib -0.097 | tozasertib -0.014 | doramapimod -0.046 | bafetinib -0.061 | [6] 0.061

COQ8A (UniProt Q8NI60)
Sequence of UniProt Q8NI60 (Q8NI60 whole entry, looked up): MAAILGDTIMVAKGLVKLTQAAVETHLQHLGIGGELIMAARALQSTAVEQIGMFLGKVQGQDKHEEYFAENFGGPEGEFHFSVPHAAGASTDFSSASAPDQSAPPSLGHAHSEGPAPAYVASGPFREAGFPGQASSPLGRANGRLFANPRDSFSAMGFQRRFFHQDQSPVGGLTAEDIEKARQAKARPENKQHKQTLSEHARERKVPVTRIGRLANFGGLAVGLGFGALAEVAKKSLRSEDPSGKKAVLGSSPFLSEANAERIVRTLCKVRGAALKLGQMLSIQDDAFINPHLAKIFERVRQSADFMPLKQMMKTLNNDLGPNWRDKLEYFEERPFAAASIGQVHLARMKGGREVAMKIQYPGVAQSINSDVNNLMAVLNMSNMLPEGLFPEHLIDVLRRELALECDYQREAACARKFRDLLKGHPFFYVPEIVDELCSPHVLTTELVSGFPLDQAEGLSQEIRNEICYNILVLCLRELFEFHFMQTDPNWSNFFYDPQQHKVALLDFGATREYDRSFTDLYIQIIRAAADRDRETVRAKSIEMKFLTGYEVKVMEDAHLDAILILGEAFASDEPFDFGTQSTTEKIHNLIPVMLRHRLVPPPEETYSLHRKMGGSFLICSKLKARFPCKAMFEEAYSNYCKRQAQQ
inactive: alvocidib 0.051 | Tubastatin A -0.06 | [1] 0.384 | defactinib 0 | [2] 0.079 | encorafenib 0.145 | [3] -0.009 | alisertib -0.023 | [4] 0.009 | gefitinib 0.447 | lapatinib 0.004 | pictilisib 0.025 | crizotinib 0.106 | [5] -0.078 | duvelisib -0.095 | gandotinib 0.126 | tozasertib 0.023 | doramapimod -0.059 | bafetinib 0.041 | [6] -0.042

COG2 (UniProt Q14746)
Sequence of UniProt Q14746 (Q14746 whole entry, looked up): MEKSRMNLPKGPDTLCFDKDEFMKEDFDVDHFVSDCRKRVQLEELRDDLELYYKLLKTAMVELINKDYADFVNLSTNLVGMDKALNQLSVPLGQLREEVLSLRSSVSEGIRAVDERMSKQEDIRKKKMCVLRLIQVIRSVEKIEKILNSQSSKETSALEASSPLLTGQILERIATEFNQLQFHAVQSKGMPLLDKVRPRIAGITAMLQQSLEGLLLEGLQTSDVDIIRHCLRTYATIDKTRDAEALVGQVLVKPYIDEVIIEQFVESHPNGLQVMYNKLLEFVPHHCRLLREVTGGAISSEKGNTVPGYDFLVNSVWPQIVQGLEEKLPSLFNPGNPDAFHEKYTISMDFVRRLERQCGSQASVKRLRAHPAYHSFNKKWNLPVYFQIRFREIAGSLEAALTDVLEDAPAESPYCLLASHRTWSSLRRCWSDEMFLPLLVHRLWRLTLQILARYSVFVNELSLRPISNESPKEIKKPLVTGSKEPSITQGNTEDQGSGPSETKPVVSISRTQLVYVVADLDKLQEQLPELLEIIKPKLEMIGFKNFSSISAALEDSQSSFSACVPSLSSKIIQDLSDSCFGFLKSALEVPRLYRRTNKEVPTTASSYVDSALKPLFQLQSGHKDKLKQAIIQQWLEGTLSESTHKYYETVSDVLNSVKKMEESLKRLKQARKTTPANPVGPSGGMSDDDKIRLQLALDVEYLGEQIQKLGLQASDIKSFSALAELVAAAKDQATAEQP
inactive: alvocidib -0.032 | Tubastatin A -0.114 | [1] -0.009 | defactinib 0.05 | [2] 0.028 | encorafenib -0.009 | [3] 0.052 | alisertib 0.021 | [4] -0.022 | gefitinib -0.039 | lapatinib -0.009 | pictilisib -0.03 | crizotinib -0.041 | [5] -0.025 | duvelisib 0.025 | gandotinib -0.118 | tozasertib 0.012 | doramapimod 0.009 | bafetinib -0.027 | [6] 0.02
